Compound activity: PubChem, National Center for Advancing Translational Sciences (NCATS)
JMJD2A Tudor inh = qHTS Assay for Inhibitors of JMJD2A-Tudor Domain; Lysine-specific demethylase 4A (Homo sapiens), O75164; AlphaScreen JMJD2A-Tudor / H3K4me3 peptide binding; Potency, µM (doses to about 114 µM), for inactives: at the highest dose activity change, negative = inhibition, usual class: inhibitors; 4.4% of 390,000 active; AID 504339, 2011; also: % is scaled to controls: 0 for no effect and ±100 for the full control effect; nearly all actives have a fitted effect of over 50% in size
HP1b chromo inh = HTS for Inhibitors of HP1-beta Chromodomain Interactions with Methylated Histone Tails | Chromobox protein homolog 1 (Homo sapiens), P83916 | AlphaScreen HP1-beta / biotin-H3K9me3 peptide binding | Potency, µM (top dose mostly 114 µM), without a hit: at the top dose activity change, negative = inhibition, most hits filed as inhibitors | 0.56% of 390,000 active | AID 540317, 2011; also: nearly all actives have a fitted effect of over 70% in size
Target sequence (P83916 whole entry, looked up): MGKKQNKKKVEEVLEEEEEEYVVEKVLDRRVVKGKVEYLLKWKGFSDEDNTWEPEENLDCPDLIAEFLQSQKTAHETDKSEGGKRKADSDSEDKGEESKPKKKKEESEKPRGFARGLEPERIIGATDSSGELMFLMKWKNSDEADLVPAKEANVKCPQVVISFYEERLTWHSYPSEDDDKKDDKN
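AlphaScreen: HP1-beta (50 nM) preformed 30 min with biotin-H3(1-18)K9me3 peptide (50 nM) in PBS pH 7.4, 0.01% Tween-20. Compound added for 30 min at RT, then streptavidin donor/nickel chelate acceptor beads (10 ug/mL) for 30 min.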
Sfp PPTase inh = qHTS Assay for Inhibitors of Bacillus subtilis Sfp phosphopantetheinyl transferase (PPTase) | 4'-phosphopantetheinyl transferase ffp (Bacillus subtilis), Q9F4F7 | Biochemical Sfp PPTase activity, qHTS | Potency, µM, for the others: largest response in the series, negative = inhibition, actives largely listed as inhibitors | 3.5% of 310,000 active | AID 1490, 2009;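 also: the enzyme is Sfp with the accession as filed and its product quenches rhodamine fluorescence; 0% = enzyme reaction without inhibitor and -100% = no enzyme wells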
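With Hepes-Na pH 7.6 buffer containing 10 mM MgCl2, Sfp (15 nM) modified BHQ-2-YbbR (12.5 uM) using rhodamine-CoA (5 uM). Two reads 30 minutes apart at 525/598 nm yielded each well's rate.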
BAZ2B block = qHTS Assay for Inhibitors of BAZ2B; Bromodomain adjacent to zinc finger domain protein 2B (Homo sapiens), Q9UIF8; AlphaScreen BAZ2B-H3K14Ac peptide displacement; Potency, µM (titrated, usually from 114 µM), for the others: at the top dose activity change, negative = inhibition, actives largely listed as inhibitors; 4.4% of 360,000 active; AID 504333, 2011; also: % is scaled to controls: 0 for no effect and ±100 for the full control effect; nearly all actives have a fitted effect of over 60% in size
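BAZ2B 50 nM plus b-H3(5-23)K14Ac 50 nM, PBS pH 7.4/0.01% Tween-20, 30 min RT; compound added (max 110 uM), 30 min RT; streptavidin donor/Ni-chelate acceptor beads 10 ug/mL final, 20 min dark; AlphaScreen read.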
ALOX12 inh = Primary qHTS assay for inhibitors of human arachidonate 12S-lipoxygenase (ALOX12): Round 2; purified 12hLO, xylenol orange hydroperoxide absorbance; 1.1% of 580,000 active; AID 1671190, 2021; Polyunsaturated fatty acid lipoxygenase ALOX12 (Homo sapiens), P18054; Potency, µM (series often up to 108 µM), inactives show at the top dose activity change, negative = inhibition, usual class: inhibitors; also: % is scaled to controls: 0 for no effect and ±100 for the full control effect
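Purified human 12hLO at 150 nM in 25 mM Hepes, 0.01% Triton X-100, pH 7.0, preincubated 15 min at room temperature with compound. Reaction started with 40 uM arachidonic acid, 30 min at room temperature. Hydroperoxide measured by Fe-xylenol orange, 573/405 nm absorbance ratio.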
G9a block = qHTS Assay for Inhibitors of Histone Lysine Methyltransferase G9a | AID 504332, 2011 | G9a H3K9 monomethylation, AlphaScreen, 2 h | 8.8% of 350,000 active | Histone-lysine N-methyltransferase EHMT2 (Homo sapiens), Q96KQ7 | Potency, µM (series often up to 102 µM), for the others: top-dose activity, negative = inhibition, usual class: inhibitors; also: % is scaled to controls: 0 for no effect and ±100 for the full control effect; nearly all actives have a fitted effect of over 75% in size
Target sequence (Q96KQ7 913-1193 limits assumed): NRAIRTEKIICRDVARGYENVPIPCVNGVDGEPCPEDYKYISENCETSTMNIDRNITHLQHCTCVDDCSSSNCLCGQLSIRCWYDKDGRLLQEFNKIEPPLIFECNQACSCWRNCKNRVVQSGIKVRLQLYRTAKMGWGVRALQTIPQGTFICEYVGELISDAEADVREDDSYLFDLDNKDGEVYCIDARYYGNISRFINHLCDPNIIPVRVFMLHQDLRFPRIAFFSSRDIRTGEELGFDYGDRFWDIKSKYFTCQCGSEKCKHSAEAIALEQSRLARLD
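G9a (20 nM) preincubated 15 min RT with compounds, then 500 nM biotinylated H3K9 peptide and 20 uM SAM added; 2 h RT reaction. Monomethyl-H3K9 product detected by AlphaScreen with anti-H3K9me1 antibody, streptavidin donor and anti-rabbit IgG acceptor beads.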
* = called active by the depositor; u = inconclusive; x = not tested or not shown; ! = not confirmed by another sample; [ ] = another dose, or the depositor's remark. Hits are enriched below; roughly 8.7% of the tested compounds scored in any of these assays. Calls follow the shape of the dose curve; as a rule, active = well fitted curve in the direction sought with a large enough effect; inconclusive = small, poorly fitted or top-dose-only effect, or another doubt; inactive = no such curve, though single readings can be large; an effect the other way counts as inactive or inconclusive. Potency is read from the fitted curve at half-maximal effect.

SMILES	JMJD2A Tudor inh	HP1b chromo inh	Sfp PPTase inh	BAZ2B block	ALOX12 inh	G9a block
Cc1ccc2[nH]c3c(c2c1)CCCC3NCCO (stereo unspecified)	u	-16%	-9%	u	-27%	50µM*
O=C(O)CCn1ncc2cc(OCC3CCN(C(=O)Oc4ccccc4)CC3)ccc21	x	x	x	x	12%[176 µM]	x
Cc1nc(Nc2ccccc2F)c2oc3ccccc3c2n1	5%	23%	-3%	-36%	-65%	32µM*
O=C1C(=O)N(c2ccc(O)cc2)C(c2ccccc2[N+](=O)[O-])/C1=C(\O)c1ccccc1 (stereo unspecified)	-20%	-29%	u	-20%	u	56µM*
Cc1cc(C(=O)N2C[C@@H](COc3ccccc3)[C@H](C(N)=O)C2)n(C)n1	x	x	x	x	39%	x
c1ccc(-c2c(-c3ccccc3)n(Cc3ccco3)c3ncnc(NCCCn4ccnc4)c23)cc1	45µM*	u	63µM*	32µM*	x	u
O=S(=O)(NCC1CN(Cc2ccccc2)CCO1)c1ccccc1 (stereo unspecified)	x	x	x	x	-7%	x
Cc1ccc(OCc2nc3ccc(Cl)cc3[nH]2)cc1C	x	x	x	x	31%	x
CCc1nnsc1C(=O)N(C)Cc1cccc(Cl)c1Cl	x	x	x	x	14%	x
Cc1ccc([S+](=O)([O-])N2CCC3OCCN(C(C)C)C(=O)C3C2)cc1 (stereo unspecified)	x	x	x	x	5%[176 µM]	x
COc1cccc(N2CC(C(=O)Nc3nnc(SCCC4OCCO4)s3)CC2=O)c1 (stereo unspecified)	-3%	17%	-12%	-15%	-8%	28µM*
CC(C)CC(=O)NC1CC(=O)N(c2ccc3c(c2)OCCO3)C1 (stereo unspecified)	100µM*	-22%	x	-8%	-16%	-2%[59 µM]
CC(=O)Nc1ccc(NC(=O)CSc2ncc(C(=O)Nc3ccc(F)cc3)c(=O)n2C)cc1	-8%	-10%	x	-5%	-18%	-6%
C=CC(=O)Nc1ccc(CN2C(=O)N(c3c(Cl)c(OC)cc(OC)c3Cl)Cc3cnc(NCCCCN(CC)CC)nc32)cc1	56µM*	u	x	x	x	x
COc1ccccc1C1CC(=O)Oc2cc(O)ccc21 (stereo unspecified)	u	25%	3%	x	-4%	17%
CC(C)c1ccc(NC(=O)COC(=O)c2c[nH]c(=O)[nH]c2=O)cc1	u	16%	0%	6%	u	16µM*
CC1CCN(S(=O)(=O)c2nnc(NC(=O)c3ccccc3Br)s2)CC1	-11%	47%	24%	13%	17%	2%
Cc1ccc(NC(=O)c2ccc(F)cc2F)cc1	-1%	33%	x	x	-1%	x
COc1ccc(CN2CCCC(C(=O)N3CCc4ccccc4C3)C2)cc1OC (stereo unspecified)	22µM*	-7%	-21%	89µM*	0.71µM*!	u
O=C(CCCc1nc(-c2ccccc2)no1)NCC1CCCO1 (stereo unspecified)	x	x	x	x	19%	x
COC(=O)c1c(NC(=O)c2ccc(OC)cc2)c2cc(NC(C)CCn3cccn3)cnc2n1C (stereo unspecified)	x	x	x	x	12%	x
O=C(CN1C(=O)c2ccccc2C1=O)c1ccccc1	12%	27%	4%	12%	0%	19%[12.7 µM]
CCCCn1c(=O)c(-[n+]2ccccc2)c([O-])c2ccccc21	-5%	49%	14µM*	u	-1%	8.9µM*
O=C1NN=C(CSc2n[nH]c(=S)s2)CS1	18µM*	-35%	u	79µM*	u	2.5µM*
Cn1nc(-c2ccc(N3CCCCC3)c(NC(=O)c3ccco3)c2)c2ccccc2c1=O	-27%	-12%	-27%	u	-14%	40µM*
SMILES	JMJD2A Tudor inh	HP1b chromo inh	Sfp PPTase inh	BAZ2B block	ALOX12 inh	G9a block
Cc1noc(C)c1S(=O)(=O)N1CCC2(CC1)c1[nH]c3ccccc3c1CCN2C	x	x	x	x	4%	x
COC(=O)CSc1nc2ccc(C)cc2[nH]1	-23%	34%	7%	1%	-2%	28µM*
O=S(=O)(c1ccc(NC(=S)N2CCN(c3ccc(O)cc3)CC2)cc1)N1CCOCC1	u	-30%	-18%	x	-16%	20µM*
Cc1ccccc1C(=O)Nc1nnc(S(=O)(=O)N(C)Cc2ccco2)s1	-19%	44%	45µM*	-20%	0%	u
Cc1nc(NC(=O)C2c3ccccc3C(=O)N(C3CCCC3)C23CCCC3)sc1C (stereo unspecified)	x	x	x	x	-4%	x
Cc1ccc(C)c(SCC(=O)N(C)CC(=O)Nc2ccc(N3CCOCC3)cc2)c1	-17%	8%	x	-35%	-25%	45µM*
O=C(c1ccco1)N1CCN(C(=O)c2ccc(-c3ccc([N+](=O)[O-])cc3)o2)CC1	40µM*	-33%	x	x	u	x
CN(C)C1C(=O)C(C(N)=O)=C(O)[C@@]2(O)C(=O)C3=C(O)c4c(O)ccc(Cl)c4[C@@H](O)C3C[C@@H]12 (stereo partly specified)	x	x	x	x	x	35µM*
O=C(NC1CCCN(c2cc(-c3ccc(F)cc3)[nH]n2)C1)c1cc(Cl)ccc1F (stereo unspecified)	x	x	x	x	14%	x
COc1ccc(C(=O)N2CCC3(CC2)NC(=O)N(c2ccc(F)cc2)N3)cc1F	x	x	x	x	2µM*	x
CCN1CCN(c2ccc([N+](=O)[O-])c(Sc3nc4ccccc4[nH]3)c2)CC1	-34%	u	0%	-27%	-1%	32µM*
COc1ccccc1NC(=O)CSc1nc(-c2ccccc2F)nc2cc(=O)[nH]n12	-31%	-15%	x	u	-12%	-16%[59 µM]
Cc1[nH]nc2c1C(c1ccco1)C(C#N)=C(N)O2 (stereo unspecified)	-8%	18%	4%	-14%	-4%	-4%
O=c1cc(-c2ccccc2Cl)oc2ccc([N+](=O)[O-])c(O)c12	-36%	12%	22%	u	-1%	50µM*!
CN(C)c1ccc(-c2ccncc2)cc1	x	x	24%	4%	x	8%[2.33 µM]
COc1cc2c(cc1C1C(C#N)=C(N)OC3=C1C(=O)CC(C)(C)C3)OCO2 (stereo unspecified)	-24%	31%	10%	-8%	0%	-6%[0.501 µM]
CC1CCN(C(=O)CSc2nnc(Cc3cccn3C)n2CCc2ccccc2)CC1	u	9%	6%	-36%	269%	45µM*
C=CCNC(=S)NCc1ccccc1	-5%	33%	u	-1%	1%	x
